According to PubChem BioAssay (NCATS):
Inconclusive results are not listed. A call without a number means that no potency is given here. Unmarked numbers belong to inactive results. Calls of active or inactive are those of the source. The call rests on the fitted dose curve; in most records, active means well fitted curve in the direction sought with a large enough effect; inconclusive means small, poorly fitted or top-dose-only effect, or another doubt; inactive means no such curve, though single readings can be large; an effect the other way counts as inactive or inconclusive.

How the values were obtained:
[1] = tested on: Zika virus NS2B-NS3 protease; test: Primary screen GU AMC qHTS for Zika virus inhibitors (AID 1347154); further: nearly all actives have a fitted effect of over 70% in size
In short: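 Fluorogenic AMC-substrate cleavage by noncovalent NS2B-NS3 protease complex (25 nM, pH 8.0 Tris buffer with Tween 20) followed for 15 minutes at room temperature (~20% conversion). Percent inhibition from ex340/em450 signal change, fitted by 4-parameter Hill equation.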

Furin (Homo sapiens) = Furin (Homo sapiens) (UniProt P09958); test: Furin counterscreen qHTS for Zika virus inhibitors (AID 1347149);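 further: purified recombinant full-length human furin enzyme at 5 nM; fluorescence gain from furin cutting a BOC-RVRR-AMC peptide substrate over 15 min; top concentration of the series differs between compounds; nearly all actives have a fitted effect of over 70% in size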
In short: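 Counterscreen measures cleavage of 2 microM BOC-RVRR-AMC, below its ~15 microM Km, by 5 nM full-length human furin at pH 7.0 after a 15-min compound preincubation. Inhibition derives from the 15-min fluorescence increase at 37C.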

[2] = Confirmatory screen GU Rhodamine qHTS for Zika virus inhibitors qHTS (AID 1347157); further: nearly all actives have a fitted effect of over 70% in size; further: potency means the concentration at half of the fitted maximal effect
In short: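 In dose–response format, inhibition of unlinked protease (25 nM) was measured with 1.5 microM bis-peptide Rhodamine110 substrate. Aprotinin served as the intraplate control.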

[3] = Confirmatory screen NINDS Rhodamine qHTS for Zika virus inhibitors (AID 1347161); further: nearly all actives have a fitted effect of over 60% in size; further: potency means the concentration at half of the fitted maximal effect;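 on activity change, negative = inhibition: purified Zika NS2B-NS3 protease with linked NS2B cofactor domain and Rhodamine110 peptide substrate; series mostly up to about 110 µM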
In short: (§1)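 Single-chain NS2B-NS3 protease, 25 nM, pH 8.0; compounds preincubated 15 min. Activity: Rhodamine110 release from 1.5 microM substrate over 15 min, room temperature, data fitted to 4-parameter Hill.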

[4] = Tertiary RLuc qRT-PCR qHTS assay for Zika virus inhibitors (AID 1347169); further: nearly all actives have a fitted effect of over 55% in size; further: potency means the concentration at half of the fitted maximal effect; on activity change, negative = inhibition: top concentration of the series differs between compounds
In short: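 Vero cells (1,000 per well) plated overnight at 37 degrees C, treated with compound in DMSO, then infected with recombinant ZIKV-RLuc (Cambodian) at MOI 1-2 for 48-72 hrs. Live-cell Renilla luciferase substrate added; luminescence read after 1-1.5 hrs.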

[5] = tested on: Zika virus NS2B-NS3 protease (linked construct); test: Primary screen NINDS Rhodamine qHTS for Zika virus inhibitors (AID 1347160); further: nearly all actives have a fitted effect of over 55% in size; further: potency means the concentration at half of the fitted maximal effect
In short: as §1

[6] = tested on: Zika virus NS2B-NS3 protease (unlinked); test: Optimization of GU AMC qHTS for Zika virus inhibitors: Unlinked NS2B-NS3 protease assay (AID 1347151); further: series mostly up to about 52 µM; nearly all actives have a fitted effect of over 80% in size
In short: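 Noncovalent complex of NS2B hydrophilic domain and NS3 protease domain, 25 nM final, in 10 mM Tris-HCl pH 8.0, 0.01% Tween 20. AMC fluorescence change over 15 min at room temperature was fitted to a 4-parameter Hill equation.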

[7] = tested on: Zika virus NS2B-NS3 protease (unlinked complex); test: Primary screen GU Rhodamine qHTS for Zika virus inhibitors: Unlinked NS2B-NS3 protease assay (AID 1347159); further: nearly all actives have a fitted effect of over 60% in size; further: potency means the concentration at half of the fitted maximal effect
In short: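 Unlinked NS2B/NS3, 25 nM; Rhod110 peptide, 1.5 microM; compounds, up to 114 microM. Reaction run 15 min at RT in 10 mM Tris-HCl pH 8.0, 0.01% Tween 20; kinetic fluorescence change fitted with a 4-parameter Hill model.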

[8] = Vero cells viability qHTS for Zika virus inhibitors (AID 1347167)
In short: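 Luminescent ATP readout (CellTiter Glo) after 30 min at 37 degrees C gives viability; cells in DMEM + 4% FBS were treated 24 to 48 hours with compound, following overnight attachment.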

[9] = qHTS of pediatric cancer cell lines to identify multiple opportunities for drug repurposing: Primary screen for Rh30 cells (AID 1347107); further: series mostly up to about 46 µM; nearly all actives have a fitted effect of over 75% in size
In short: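 Cells (500-1,000/well) rested 5 h, then received compounds for 48 h; metabolically active cells were measured by CellTiter-Glo luminescence. Final concentrations spanned up to 46 µM (MIPE, 11-point) or 0.59 nM-46 µM (NPC, 8-point) in primary screens, 11-point in follow-ups.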

[10] = qHTS of pediatric cancer cell lines to identify multiple opportunities for drug repurposing: Primary screen for Rh41 cells (AID 1347108);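 further: series mostly up to about 46 µM; luminescence drop marks cytotoxic hits; nearly all actives have a fitted effect of over 70% in size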
In short: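 500-1,000 cells/well; 5 h pre-incubation 37 °C/5% CO2; compound pinned; 48 h; CellTiter-Glo, 15 min RT; luminescence. MIPE 11-pt from 0.78 nM, NPC 8-pt from 0.59 nM final. Bortezomib 2.3 µM final as positive control.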

[11] = qHTS to identify inhibitors of the type 1 interferon - major histocompatibility complex class I in skeletal muscle: primary screen against the NCATS Pharmaceutical Collection (AID 1347407);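 further: luminescence of HiBiT knocked into endogenous HLA-B as interferon-induced MHC class I level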
In short: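 Immortalized human myoblasts (C25cl48) with HiBiT knocked into endogenous HLA-B*08:01 were stimulated with 4 ng/ml IFN-beta and treated with compounds (8-point, 1:5, top 46 uM final) for 24 h at 37 C; HiBiT lytic luminescence read.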

[12] = ZIKV-mCherry secondary qHTS for Zika virus inhibitors (AID 1347158); further: top concentration of the series differs between compounds
In short: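 Read-out is percent infection: mCherry-positive Vero cells (nuclear-proximal intensity >450 RFU, 3 SD above negative controls) counted by high-content imaging of Hoechst-stained, PFA-fixed wells after 48-72 h with ZIKV-mCherry at MOI 1 and compound.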

[13] = tested on: Zika virus NS2B-NS3 protease (linked); test: 384 well plate NINDS AMC confirmatory qHTS for Zika virus inhibitors (AID 1347163); conditions: Recombinant NS2B-NS3 protease, Ac-VKTGKR-AMC fluorescence; further: potency means the concentration at half of the fitted maximal effect; nearly all actives have a fitted effect of over 50% in size
In short: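 Enzyme (5, 30 or 60 nM final) first met test compounds for ~15 min. The AMC-tagged peptide Ac-VKTGKR-AMC followed at 30 microM. Fluorescence was then recorded at 25 min and scaled against no-enzyme and no-inhibitor wells.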

[14] = tested on: Zika virus NS2B-NS3 protease (linked construct); test: 384 well plate NINDS Rhodamine confirmatory qHTS for Zika virus inhibitors (AID 1347164); conditions: rhodamine-110 peptide substrate fluorescence;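 further: fluorescence from protease cleavage of Ac-LKRR-rhodamine 110 substrate; potency means the concentration at half of the fitted maximal effect; nearly all actives have a fitted effect of over 65% in size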
In short: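 Linked protease at a final 5 nM, 30 nM or 60 nM was preincubated ~15 min with compounds, then given 10 microM Ac-LKRR-Rhodamine 110. Fluorescence (ex 485/em 538 nm) after 25 min in the dark at room temperature.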

Sequence of Furin (Homo sapiens) (P09958 whole entry, looked up): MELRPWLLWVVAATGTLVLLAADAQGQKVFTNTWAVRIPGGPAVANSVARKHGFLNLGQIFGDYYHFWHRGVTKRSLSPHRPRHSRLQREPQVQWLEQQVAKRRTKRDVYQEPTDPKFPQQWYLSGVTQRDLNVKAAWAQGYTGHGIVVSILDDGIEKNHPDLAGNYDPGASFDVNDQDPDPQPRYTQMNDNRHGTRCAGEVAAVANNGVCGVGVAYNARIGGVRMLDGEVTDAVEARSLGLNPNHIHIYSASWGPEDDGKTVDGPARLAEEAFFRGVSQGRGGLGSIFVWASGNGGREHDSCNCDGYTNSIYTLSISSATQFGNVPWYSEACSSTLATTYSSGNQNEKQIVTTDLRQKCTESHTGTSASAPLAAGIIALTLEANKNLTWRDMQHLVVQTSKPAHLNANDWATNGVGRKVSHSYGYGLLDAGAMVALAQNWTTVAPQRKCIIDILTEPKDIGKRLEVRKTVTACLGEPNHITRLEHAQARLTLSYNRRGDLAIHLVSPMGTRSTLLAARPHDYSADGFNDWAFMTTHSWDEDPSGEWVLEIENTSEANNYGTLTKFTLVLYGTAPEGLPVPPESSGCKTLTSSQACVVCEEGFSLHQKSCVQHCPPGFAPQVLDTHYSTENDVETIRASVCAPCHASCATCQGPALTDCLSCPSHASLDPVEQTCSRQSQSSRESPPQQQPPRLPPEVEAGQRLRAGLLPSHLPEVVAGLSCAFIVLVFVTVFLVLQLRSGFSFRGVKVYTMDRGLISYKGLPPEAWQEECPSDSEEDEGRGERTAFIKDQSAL

C[C@@](Cc1ccc(O)c(O)c1)(NN)C(=O)O
outcome [1]: inactive

N[C@H](CC(=O)O)C(=O)O
outcome [1]: inactive

CC(C)(C)CC(C)(C)c1cc(Cc2cc(C(C)(C)CC(C)(C)C)cc(-n3nc4ccccc4n3)c2O)c(O)c(-n2nc3ccccc3n2)c1
outcome (Furin (Homo sapiens)): inactive
Potency [2]: inactive
Potency [3]: inactive
activity change, negative = inhibition [4]: -2.91% [at 1.74 µM]

C[C@]12CC[C@@H]3c4ccc(OC(=O)c5ccccc5)cc4CC[C@H]3[C@@H]1CC[C@@H]2O
Potency [5]: inactive

CCCCC[C@H](O)/C=C/[C@H]1[C@H](O)CC(=O)[C@@H]1CCCCCCC(=O)O
activity change, negative = inhibition [1]: 5.76% [at 6.83 µM]

O=C(O)CCC/C=C\C[C@@H]1[C@@H](/C=C/[C@@H](O)COc2cccc(Cl)c2)[C@H](O)C[C@@H]1O
outcome [1]: inactive

C[C@H]1O[C@@H](O[C@H]2[C@@H](O)C[C@H](O[C@H]3[C@@H](O)C[C@H](O[C@H]4CC[C@@]5(C)[C@H](CC[C@@H]6[C@@H]5C[C@@H](O)[C@]5(C)[C@@H](C7=CC(=O)OC7)CC[C@]65O)C4)O[C@@H]3C)O[C@@H]2C)C[C@H](O)[C@@H]1O
outcome (Furin (Homo sapiens)): inactive
Potency [6]: inactive
Potency [7]: inactive
Potency [5]: inactive
outcome [8]: inactive
Potency [4]: 0.38 µM (active)

O=C(O)CCC(=O)c1ccc(-c2ccccc2)cc1
outcome [9]: inactive
outcome [10]: inactive
outcome [1]: inactive
outcome [11]: inactive

O=C1CCC(c2ccccc2)(C2CCN(Cc3ccccc3)CC2)C(=O)N1 (configuration not stated)
outcome [1]: inactive

C=C1CC[C@H](O)CC1=C/C=C1\CCC[C@]2(C)[C@@H]([C@H](C)/C=C/[C@H](C)C(C)C)CC[C@@H]12
Potency [7]: 11.2 µM (active)
Potency [5]: 12.6 µM (active)

COC(=O)C(CN)c1c[nH]c2ccc(OC)cc12 (configuration not stated)
outcome [1]: inactive

CC/C=C\C/C=C\C/C=C\C/C=C\C/C=C\C/C=C\CCC(=O)O
outcome [1]: inactive

CCC(C)[C@@H](N)C(=O)O (some centres not stated)
outcome [1]: inactive

COc1ccc2nc(NC(=O)Nc3ccccc3)sc2c1
outcome [9]: inactive
outcome [10]: inactive
outcome [1]: inactive
outcome [11]: inactive

CC(C)(C)c1ccc(CN2CCN(C(c3ccccc3)c3ccc(Cl)cc3)CC2)cc1 (configuration not stated)
Potency [7]: inactive
Potency [5]: inactive

CN(C)CCCSc1ccccc1NC(=O)/C=C/c1ccccc1
outcome [9]: inactive
outcome [10]: inactive
outcome [1]: inactive
outcome [11]: inactive

O=C(O)[C@@H]1C[C@H](CP(=O)(O)O)CCN1
outcome [1]: inactive

CC(=O)Nc1ccc(NC(=S)NC(=O)c2ccc(C(C)(C)C)cc2)cc1
Potency [7]: inactive
Potency [5]: inactive

CO[C@H]1C[C@@H]2CC[C@@H](C)[C@@](O)(O2)C(=O)C(=O)N2CCCC[C@H]2C(=O)O[C@H]([C@H](C)C[C@@H]2CC[C@@H](OC(=O)C(C)(CO)CO)[C@H](OC)C2)CC(=O)[C@H](C)/C=C(\C)[C@@H](O)[C@@H](OC)C(=O)[C@H](C)C[C@H](C)/C=C/C=C/C=C/1C
Potency [7]: inactive
Potency [5]: inactive

Cc1cc(-c2ccc(N=Nc3c(S(=O)(=O)O)cc4cc(S(=O)(=O)O)cc(N)c4c3O)c(C)c2)ccc1N=Nc1c(S(=O)(=O)O)cc2cc(S(=O)(=O)O)cc(N)c2c1O
Potency [2]: 2.24 µM (active)
outcome [12]: inactive
Potency [3]: 2.24 µM (active)
Potency [13]: 20 µM (active)
Potency [14]: 7.94 µM (active)
Potency [4]: inactive

O=C(OCc1ccccc1)c1ccc(O)cc1
outcome [9]: inactive
outcome [10]: inactive
outcome [1]: inactive
outcome [11]: inactive

Nc1ccc(N=Nc2ccccc2)c(N)n1
outcome [9]: inactive
outcome [10]: inactive
outcome [1]: inactive
outcome [11]: inactive

NC[C@H]1O[C@H](O[C@H]2[C@H](O)[C@@H](O[C@H]3O[C@H](CO)[C@@H](O)[C@H](N)[C@H]3O)[C@H](N)C[C@@H]2N)[C@H](N)C[C@@H]1O
outcome [1]: inactive

N[C@@H](Cc1cc(I)c(Oc2ccc(O)c(I)c2)c(I)c1)C(=O)O
outcome (Furin (Homo sapiens)): inactive
Potency [7]: 14.1 µM (active)
Potency [3]: inactive
activity change, negative = inhibition [4]: 35% [at 3.57 µM]

CC/C=C\C/C=C\C/C=C\CCCCCCCC(=O)O
activity change, negative = inhibition [1]: -0.651% [at 6.83 µM]

CCN(CC)CCOCCOC(=O)C(CC)(CC)c1ccccc1
Potency [7]: inactive
Potency [5]: inactive

C=C1[C@H](CO)[C@@H](O)C[C@@H]1n1cnc2c(=O)[nH]c(N)nc21
Potency [7]: inactive
Potency [5]: inactive

Cc1cc(-c2ccc(N=Nc3ccc4c(S(=O)(=O)O)cc(S(=O)(=O)O)c(N)c4c3O)c(C)c2)ccc1N=Nc1ccc2c(S(=O)(=O)O)cc(S(=O)(=O)O)c(N)c2c1O
outcome (Furin (Homo sapiens)): inactive
outcome [12]: inactive
Potency [13]: 5.62 µM (active)
Potency [14]: 8.91 µM (active)
Potency [4]: inactive

COc1ccc(C[C@H](C)NC[C@@H](O)c2ccc(O)c(NC=O)c2)cc1
outcome [1]: inactive
Potency [7]: inactive
Potency [5]: inactive
